Results as given in the supplement of paper PMC11732987, “Enantioselective OTUD7B fragment discovery through chemoproteomics screening and high-throughput optimisation” (Communications Chemistry, 2025).

What was measured:
Experiment in all cases: log2 ratio of Biotin-Ahx-Ub-VS probe labelling (fragment/DMSO); higher = less target engagement (more negative = stronger competition), active = hit call of the paper (q ≤ 0.05, log2 ratio ≤ -1)
Details in all cases: compound concentration: 200 uM; treatment time: 3 h
OTUD6B = molecular target: T1, OTUD6B (UniProt Q8N6M0)
T1 sequence (whole entry): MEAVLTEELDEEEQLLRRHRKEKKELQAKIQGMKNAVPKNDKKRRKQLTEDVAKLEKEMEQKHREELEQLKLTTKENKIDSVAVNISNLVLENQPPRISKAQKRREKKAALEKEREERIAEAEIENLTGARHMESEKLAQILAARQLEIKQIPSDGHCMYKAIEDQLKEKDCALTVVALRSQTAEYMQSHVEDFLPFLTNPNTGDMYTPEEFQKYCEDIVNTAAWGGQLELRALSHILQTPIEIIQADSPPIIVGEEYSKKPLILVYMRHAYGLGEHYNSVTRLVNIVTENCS
In short: (§1)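 Triplicate samples of HEK293T lysate, 495 µg each, received fragment at 200 µM or vehicle for 3 h, followed by Biotin-Ahx-Ub-VS (0.5 µM final) for 1 h. After NeutrAvidin enrichment of labelled DUBs and LysC/trypsin digestion, peptides were run by diaPASEF LC-MS/MS. The values are average log2 fragment/vehicle ratios from global-median-normalised Spectronaut label-free quantities, tested by unpaired t-test on proteins having ≥2 unique peptides.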

OTUD7B = molecular target: T2, OTUD7B (UniProt Q6GQQ9)
T2 sequence (whole entry): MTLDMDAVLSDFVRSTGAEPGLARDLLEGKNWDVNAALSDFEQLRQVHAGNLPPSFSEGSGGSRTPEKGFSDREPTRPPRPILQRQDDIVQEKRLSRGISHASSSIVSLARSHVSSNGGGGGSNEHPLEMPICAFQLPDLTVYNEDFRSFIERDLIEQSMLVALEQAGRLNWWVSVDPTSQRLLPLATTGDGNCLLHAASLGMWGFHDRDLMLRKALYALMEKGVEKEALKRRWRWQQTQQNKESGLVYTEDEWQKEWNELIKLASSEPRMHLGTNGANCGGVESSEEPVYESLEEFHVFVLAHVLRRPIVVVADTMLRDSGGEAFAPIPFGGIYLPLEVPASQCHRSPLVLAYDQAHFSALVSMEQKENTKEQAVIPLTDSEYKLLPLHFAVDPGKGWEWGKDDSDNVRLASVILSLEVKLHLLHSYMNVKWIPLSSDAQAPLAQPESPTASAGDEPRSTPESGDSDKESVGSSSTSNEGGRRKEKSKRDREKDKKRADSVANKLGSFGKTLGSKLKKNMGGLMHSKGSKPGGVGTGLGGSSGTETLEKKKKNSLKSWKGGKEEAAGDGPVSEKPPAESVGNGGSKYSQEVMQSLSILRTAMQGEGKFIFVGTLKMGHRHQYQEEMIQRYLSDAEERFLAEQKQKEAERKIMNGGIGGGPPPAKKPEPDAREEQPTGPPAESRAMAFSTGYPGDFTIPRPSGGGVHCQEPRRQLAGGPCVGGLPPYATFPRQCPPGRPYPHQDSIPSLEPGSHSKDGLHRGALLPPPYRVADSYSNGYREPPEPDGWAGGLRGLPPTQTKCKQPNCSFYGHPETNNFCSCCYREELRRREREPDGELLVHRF
In short: as §1

PRPF8 = PRPF8 (UniProt Q6P2Q9)
In short: as §1

PSMD7 = molecular target: T3, PSMD7 (UniProt P51665)
T3 sequence (whole entry): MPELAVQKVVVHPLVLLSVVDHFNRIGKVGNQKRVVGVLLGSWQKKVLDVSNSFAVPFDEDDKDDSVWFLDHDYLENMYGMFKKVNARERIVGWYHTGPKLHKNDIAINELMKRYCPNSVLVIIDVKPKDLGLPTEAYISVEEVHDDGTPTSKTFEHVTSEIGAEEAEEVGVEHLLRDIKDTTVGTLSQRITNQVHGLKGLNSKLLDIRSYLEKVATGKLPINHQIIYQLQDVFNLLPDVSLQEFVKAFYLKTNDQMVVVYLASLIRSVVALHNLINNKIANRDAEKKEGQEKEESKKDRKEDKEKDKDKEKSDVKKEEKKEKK
In short: as §1

UCHL1 = UCHL1 (UniProt P09936)
Sequence of UCHL1 (P09936 whole entry, looked up): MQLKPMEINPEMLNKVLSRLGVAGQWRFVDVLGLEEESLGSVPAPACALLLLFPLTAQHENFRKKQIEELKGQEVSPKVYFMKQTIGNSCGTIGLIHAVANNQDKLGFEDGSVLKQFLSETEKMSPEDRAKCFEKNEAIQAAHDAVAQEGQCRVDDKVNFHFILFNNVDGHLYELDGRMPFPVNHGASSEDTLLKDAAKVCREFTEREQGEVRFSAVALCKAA
In short: as §1

UCHL3 = molecular target: T4, UCHL3 (UniProt P15374)
T4 sequence (whole entry): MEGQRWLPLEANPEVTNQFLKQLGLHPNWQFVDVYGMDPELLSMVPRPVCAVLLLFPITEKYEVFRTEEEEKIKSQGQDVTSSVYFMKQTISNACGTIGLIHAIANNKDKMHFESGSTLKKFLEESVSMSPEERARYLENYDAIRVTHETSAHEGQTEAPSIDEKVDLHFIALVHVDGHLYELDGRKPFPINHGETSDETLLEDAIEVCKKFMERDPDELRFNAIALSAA
In short: as §1

UCHL5 = molecular target: T5, UCHL5 (UniProt Q9Y5K5)
T5 sequence (whole entry): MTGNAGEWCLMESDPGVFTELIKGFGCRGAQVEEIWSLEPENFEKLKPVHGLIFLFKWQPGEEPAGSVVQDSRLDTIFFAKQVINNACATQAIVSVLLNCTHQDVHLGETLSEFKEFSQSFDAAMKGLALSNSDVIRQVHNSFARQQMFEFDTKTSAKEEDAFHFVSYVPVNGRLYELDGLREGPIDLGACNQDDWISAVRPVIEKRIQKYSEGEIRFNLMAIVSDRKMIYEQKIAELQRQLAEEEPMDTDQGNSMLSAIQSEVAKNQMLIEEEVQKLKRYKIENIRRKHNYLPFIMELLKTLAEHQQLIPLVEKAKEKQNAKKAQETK
In short: as §1

USP10 = USP10 (UniProt Q14694)
Sequence of USP10 (Q14694 whole entry): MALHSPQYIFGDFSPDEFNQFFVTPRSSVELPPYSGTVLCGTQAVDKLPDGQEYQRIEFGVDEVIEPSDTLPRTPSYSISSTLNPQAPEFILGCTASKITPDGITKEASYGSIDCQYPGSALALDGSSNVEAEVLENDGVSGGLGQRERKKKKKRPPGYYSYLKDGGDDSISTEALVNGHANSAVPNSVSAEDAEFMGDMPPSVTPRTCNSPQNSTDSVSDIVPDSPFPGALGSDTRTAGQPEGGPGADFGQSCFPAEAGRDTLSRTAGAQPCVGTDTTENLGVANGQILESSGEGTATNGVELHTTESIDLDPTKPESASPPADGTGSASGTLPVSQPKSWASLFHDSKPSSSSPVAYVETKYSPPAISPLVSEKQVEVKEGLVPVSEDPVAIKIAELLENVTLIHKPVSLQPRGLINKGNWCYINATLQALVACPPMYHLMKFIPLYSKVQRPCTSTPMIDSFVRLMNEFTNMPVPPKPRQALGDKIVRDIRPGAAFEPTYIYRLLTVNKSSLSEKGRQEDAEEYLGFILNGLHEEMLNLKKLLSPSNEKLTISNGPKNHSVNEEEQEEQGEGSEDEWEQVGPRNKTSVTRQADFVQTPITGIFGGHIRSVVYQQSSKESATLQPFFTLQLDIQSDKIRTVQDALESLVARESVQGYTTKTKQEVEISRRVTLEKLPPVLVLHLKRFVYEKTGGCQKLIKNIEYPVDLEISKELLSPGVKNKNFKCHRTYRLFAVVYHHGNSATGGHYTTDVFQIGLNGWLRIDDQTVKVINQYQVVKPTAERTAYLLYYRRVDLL
In short: as §1

USP15 = molecular target: T6, USP15 (UniProt Q9Y4E8)
T6 sequence (whole entry): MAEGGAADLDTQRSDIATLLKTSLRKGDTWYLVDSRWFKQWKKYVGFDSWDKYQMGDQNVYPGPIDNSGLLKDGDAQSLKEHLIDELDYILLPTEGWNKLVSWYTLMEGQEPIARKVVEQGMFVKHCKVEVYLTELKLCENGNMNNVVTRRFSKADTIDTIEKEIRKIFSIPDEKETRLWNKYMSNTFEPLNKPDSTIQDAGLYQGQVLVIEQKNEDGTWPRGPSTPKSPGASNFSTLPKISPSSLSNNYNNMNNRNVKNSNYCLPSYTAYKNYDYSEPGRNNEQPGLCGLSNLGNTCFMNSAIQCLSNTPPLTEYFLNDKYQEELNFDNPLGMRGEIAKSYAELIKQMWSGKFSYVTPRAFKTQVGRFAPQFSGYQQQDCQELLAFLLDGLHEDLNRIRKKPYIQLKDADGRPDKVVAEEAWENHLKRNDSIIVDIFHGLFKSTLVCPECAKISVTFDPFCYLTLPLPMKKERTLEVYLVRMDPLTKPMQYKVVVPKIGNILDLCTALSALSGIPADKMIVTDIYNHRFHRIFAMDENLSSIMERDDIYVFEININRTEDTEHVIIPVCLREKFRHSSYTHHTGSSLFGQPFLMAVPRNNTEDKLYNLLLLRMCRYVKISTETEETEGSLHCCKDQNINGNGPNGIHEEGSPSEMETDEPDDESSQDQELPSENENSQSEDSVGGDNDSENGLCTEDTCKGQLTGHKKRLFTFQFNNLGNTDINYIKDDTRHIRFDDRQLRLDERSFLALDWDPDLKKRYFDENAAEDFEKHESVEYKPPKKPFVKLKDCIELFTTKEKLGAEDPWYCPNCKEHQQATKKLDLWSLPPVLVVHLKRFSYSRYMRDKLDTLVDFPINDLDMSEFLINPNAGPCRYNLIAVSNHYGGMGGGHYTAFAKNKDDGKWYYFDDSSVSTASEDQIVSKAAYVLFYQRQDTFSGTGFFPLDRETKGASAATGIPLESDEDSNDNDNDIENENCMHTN
In short: as §1

USP16 = USP16 (UniProt Q9Y5T5)
Sequence of USP16 (Q9Y5T5 whole entry, looked up): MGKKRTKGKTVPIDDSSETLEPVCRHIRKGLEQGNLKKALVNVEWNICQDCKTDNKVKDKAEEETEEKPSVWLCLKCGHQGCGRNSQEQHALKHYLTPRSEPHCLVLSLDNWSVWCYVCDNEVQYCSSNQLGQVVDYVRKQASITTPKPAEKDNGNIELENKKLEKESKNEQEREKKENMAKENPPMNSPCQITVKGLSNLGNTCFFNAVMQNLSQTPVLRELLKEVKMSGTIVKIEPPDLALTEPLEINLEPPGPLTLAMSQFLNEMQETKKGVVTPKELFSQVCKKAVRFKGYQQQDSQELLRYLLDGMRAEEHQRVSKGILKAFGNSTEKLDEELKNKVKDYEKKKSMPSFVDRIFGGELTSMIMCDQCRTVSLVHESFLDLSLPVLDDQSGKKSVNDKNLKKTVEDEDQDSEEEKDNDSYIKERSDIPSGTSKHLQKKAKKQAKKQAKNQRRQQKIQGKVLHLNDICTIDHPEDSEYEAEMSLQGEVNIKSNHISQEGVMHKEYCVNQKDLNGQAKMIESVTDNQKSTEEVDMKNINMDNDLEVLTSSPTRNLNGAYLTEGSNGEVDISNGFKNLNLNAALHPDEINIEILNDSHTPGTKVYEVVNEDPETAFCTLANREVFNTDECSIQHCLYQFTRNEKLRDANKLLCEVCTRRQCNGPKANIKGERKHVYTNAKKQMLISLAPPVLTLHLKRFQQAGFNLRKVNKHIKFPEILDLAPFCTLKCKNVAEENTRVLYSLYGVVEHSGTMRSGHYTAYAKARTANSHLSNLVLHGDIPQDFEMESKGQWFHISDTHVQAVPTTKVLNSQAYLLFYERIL
In short: as §1

Measured: log2 ratio of Biotin-Ahx-Ub-VS probe labelling

Cc1nnc(C(NC(=O)CCl)c2ccccc2)n1C (stereo not given)
inactive: OTUD6B 0.622 | OTUD7B 0.355 | PRPF8 -0.283 | PSMD7 0.357 | UCHL1 0.102 | UCHL3 0.364 | UCHL5 0.534 | USP10 0.157 | USP15 0.629 | USP16 -0.384
